From PubChem BioAssay AID1159580 (chemical genetic matrix, 2015)
Where “and” joins values, the source holds several entries; their conditions need not be identical. Equal values may be shown once. The whole screen tested about 5,500 compounds, of which about 2,000 (36%) were called active. Inconclusive results (about 18%) are left out. Cut-off read from the data, not from the text of the source: active = normalized growth mostly below about 0.91 (no sharp cut-off); inconclusive = no clear call, values can overlap the other calls; inactive = mostly above about 0.92. This is one part of the list.

Assay: chemical genetic growth profiling, strain panel (AID 1159580);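 note: tested at 20 µM; growth read once vehicle control cultures reached saturation at 30 °C; 1 = growth at the plate median or of vehicle wells; lower values mean less growth of the strain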
Conditions: growth OD

Measured: normalized growth

OC(CCN1CCCCC1)(c1ccccc1)C1CCCCC1 (stereo unspecified)
inactive: S. cerevisiae deletion strains, locus YJR075W, strain HOC1, stronger effect = lower value 1.01 and 0.98 | S. cerevisiae deletion strains, locus YKL009W, strain mrt4, stronger effect = lower value 0.999 | S. cerevisiae deletion strains, locus YKL068W, stronger effect = lower value 0.997 | S. cerevisiae deletion strains, locus YKL085W, strain MDH1 (second series), stronger effect = lower value 0.998 | S. cerevisiae deletion strains, locus YKL085W, strain MDH1, stronger effect = lower value 0.998 | S. cerevisiae deletion strains, locus YKL160W, strain elf1, stronger effect = lower value 0.96 | S. cerevisiae deletion strains, locus YKL190W, strain CNB1, stronger effect = lower value 1.01 | S. cerevisiae deletion strains, locus YKR001C, strain vps1, stronger effect = lower value 0.985 | S. cerevisiae deletion strains, locus YKR026C, strain gcn3, stronger effect = lower value 0.971 | S. cerevisiae deletion strains, locus YKR091W, strain srl3, stronger effect = lower value 0.978 | S. cerevisiae deletion strains, locus YLL001W, strain dnm1, stronger effect = lower value 0.918 | S. cerevisiae deletion strains, locus YLL026W, stronger effect = lower value 0.981 | S. cerevisiae deletion strains, locus YLL041C, strain sdh2, stronger effect = lower value 0.975 | S. cerevisiae deletion strains, locus YLR027C, strain aat2, stronger effect = lower value 0.954 | S. cerevisiae deletion strains, locus YLR039C, strain RIC1, stronger effect = lower value 1.12 | S. cerevisiae deletion strains, locus YLR058C, strain SHM2, stronger effect = lower value 1.01 | S. cerevisiae deletion strains, locus YLR102C, strain apc9, stronger effect = lower value 0.995 | S. cerevisiae deletion strains, locus YLR113W, strain HOG1, stronger effect = lower value 0.991 | S. cerevisiae deletion strains, locus YLR221C, strain rsa3, stronger effect = lower value 1.01 | S. cerevisiae deletion strains, locus YLR258W, strain gsy2, stronger effect = lower value 0.992 | S. cerevisiae deletion strains, locus YLR262C, strain YPT6 (second series), stronger effect = lower value 0.989 | S. cerevisiae deletion strains, locus YLR262C, strain YPT6, stronger effect = lower value 1.1 | S. cerevisiae deletion strains, locus YLR268W, strain sec22, stronger effect = lower value 0.98 | S. cerevisiae deletion strains, locus YLR320W, strain mms22, stronger effect = lower value 0.961 | S. cerevisiae deletion strains, locus YLR330W, strain CHS5, stronger effect = lower value 1.01 | S. cerevisiae deletion strains, locus YLR342W, strain FKS1 (second series), stronger effect = lower value 1 | S. cerevisiae deletion strains, locus YLR342W, strain FKS1, stronger effect = lower value 0.959 | S. cerevisiae deletion strains, locus YLR357W, strain rsc2, stronger effect = lower value 0.939 | S. cerevisiae deletion strains, locus YLR370C, strain arc18, stronger effect = lower value 0.974 | S. cerevisiae deletion strains, locus YLR371W, strain rom2, stronger effect = lower value 1 | S. cerevisiae deletion strains, locus YLR384C, strain iki3, stronger effect = lower value 0.961 | S. cerevisiae deletion strains, locus YLR418C, strain cdc73, stronger effect = lower value 0.966 | S. cerevisiae deletion strains, locus YML016C, strain PPZ1, stronger effect = lower value 1.01 | S. cerevisiae deletion strains, locus YML032C, strain rad52, stronger effect = lower value 0.986 | S. cerevisiae deletion strains, locus YML120C, strain ndi1, stronger effect = lower value 0.97 | S. cerevisiae deletion strains, locus YML124C, strain tub3, stronger effect = lower value 0.997 | S. cerevisiae deletion strains, locus YMR058W, strain fet3, stronger effect = lower value 0.964 | S. cerevisiae deletion strains, locus YMR078C, strain ctf18, stronger effect = lower value 0.998 | S. cerevisiae deletion strains, locus YMR125W, strain sto1, stronger effect = lower value 0.977 | S. cerevisiae deletion strains, locus YMR129W, stronger effect = lower value 0.98 | S. cerevisiae deletion strains, locus YMR205C, strain PFK2, stronger effect = lower value 0.955 | S. cerevisiae deletion strains, locus YMR223W, strain ubp8, stronger effect = lower value 1.01 | S. cerevisiae deletion strains, locus YMR231W, strain pep5, stronger effect = lower value 0.973 | S. cerevisiae deletion strains, locus YMR263W, strain SAP30, stronger effect = lower value 1.01 and 0.983 | S. cerevisiae deletion strains, locus YMR307W, strain GAS1, stronger effect = lower value 1.01 and 0.985 | S. cerevisiae deletion strains, locus YNL067W, strain RPL9B, stronger effect = lower value 1 | S. cerevisiae deletion strains, locus YNL071W, strain lat1, stronger effect = lower value 0.98 | S. cerevisiae deletion strains, locus YNL128W, strain TEP1, stronger effect = lower value 1.02 | S. cerevisiae deletion strains, locus YNL153C, strain GIM3, stronger effect = lower value 1 | S. cerevisiae deletion strains, locus YNL175C, strain NOP13, stronger effect = lower value 1.01 | S. cerevisiae deletion strains, locus YNL183C, strain NPR1, stronger effect = lower value 0.935 | S. cerevisiae deletion strains, locus YNL197C, strain WHI3, stronger effect = lower value 1.03 | S. cerevisiae deletion strains, locus YNL209W, strain ssb2, stronger effect = lower value 0.993 | S. cerevisiae deletion strains, locus YNL224C, strain SQS1, stronger effect = lower value 0.998 | S. cerevisiae deletion strains, locus YNL233W, strain BNI4, stronger effect = lower value 0.998 | S. cerevisiae deletion strains, locus YNL248C, strain rpa49, stronger effect = lower value 0.995 | S. cerevisiae deletion strains, locus YNL250W, strain rad50, stronger effect = lower value 0.999 | S. cerevisiae deletion strains, locus YNL271C, strain bni1, stronger effect = lower value 0.989 | S. cerevisiae deletion strains, locus YNL298W, strain CLA4, stronger effect = lower value 1.02 | S. cerevisiae deletion strains, locus YNL307C, strain MCK1, stronger effect = lower value 0.998 | S. cerevisiae deletion strains, locus YNL322C, strain KRE1 (second series), stronger effect = lower value 0.976 | S. cerevisiae deletion strains, locus YNL322C, strain KRE1, stronger effect = lower value 1.01 | S. cerevisiae deletion strains, locus YNR049C, strain mso1, stronger effect = lower value 0.967 | S. cerevisiae deletion strains, locus YNR052C, strain pop2, stronger effect = lower value 1 | S. cerevisiae deletion strains, locus YOL006C, strain TOP1, stronger effect = lower value 0.951 | S. cerevisiae deletion strains, locus YOL012C, strain htz1 0.776 | S. cerevisiae deletion strains, locus YOL147C, strain pex11, stronger effect = lower value 0.994 | S. cerevisiae deletion strains, locus YOR001W, strain rrp6, stronger effect = lower value 0.949 | S. cerevisiae deletion strains, locus YOR061W, strain CKA2, stronger effect = lower value 1.01 | S. cerevisiae deletion strains, locus YOR069W, strain VPS5, stronger effect = lower value 1.01 | S. cerevisiae deletion strains, locus YOR070C, strain gyp1, stronger effect = lower value 0.986 | S. cerevisiae deletion strains, locus YOR080W, strain dia2, stronger effect = lower value 0.971 | S. cerevisiae deletion strains, locus YOR083W, strain WHI5 (second series), stronger effect = lower value 0.994 | S. cerevisiae deletion strains, locus YOR083W, strain WHI5, stronger effect = lower value 0.951 | S. cerevisiae deletion strains, locus YOR106W, strain vam3, stronger effect = lower value 0.936 | S. cerevisiae deletion strains, locus YOR136W, strain idh2, stronger effect = lower value 1 | S. cerevisiae deletion strains, locus YOR144C, strain elg1, stronger effect = lower value 0.993 | S. cerevisiae deletion strains, locus YOR184W, strain ser1, stronger effect = lower value 1.01 | S. cerevisiae deletion strains, locus YOR231W, strain MKK1, stronger effect = lower value 0.984 | S. cerevisiae deletion strains, locus YOR265W, strain rbl2, stronger effect = lower value 0.983 | S. cerevisiae deletion strains, locus YOR270C, strain vph1, stronger effect = lower value 0.849 | S. cerevisiae deletion strains, locus YOR290C, strain snf2, stronger effect = lower value 0.989 | S. cerevisiae deletion strains, locus YOR316C, strain cot1, stronger effect = lower value 1 | S. cerevisiae deletion strains, locus YPL051W, strain arl3, stronger effect = lower value 0.984 | S. cerevisiae deletion strains, locus YPL055C, strain LGE1, stronger effect = lower value 1.03 and 0.971 | S. cerevisiae deletion strains, locus YPL078C, strain atp4, stronger effect = lower value 0.931 | S. cerevisiae deletion strains, locus YPL106C, strain sse1, stronger effect = lower value 1.01 | S. cerevisiae deletion strains, locus YPL240C, strain hsp82, stronger effect = lower value 0.976 | S. cerevisiae deletion strains, locus YPL241C, strain CIN2, stronger effect = lower value 1.01 | S. cerevisiae deletion strains, locus YPL256C, strain CLN2, stronger effect = lower value 0.962 | S. cerevisiae deletion strains, locus YPR119W, strain clb2, stronger effect = lower value 0.998 | S. cerevisiae deletion strains, locus YPR141C, strain kar3, stronger effect = lower value 1.01 | S. cerevisiae deletion strains, locus YPR163C, strain tif3, stronger effect = lower value 0.988 | S. cerevisiae deletion strains, locus YPR167C, strain met16, stronger effect = lower value 0.998 | S. cerevisiae deletion strains, strain wtn01, stronger effect = lower value 0.993 | S. cerevisiae strains, strain wild type, stronger effect = lower value 1.01
